{"source": "PubChem BioAssay (EPA / NIEHS)", "key": {"[1]": {"assay": "ACEA_AR_agonist_AUC_viability: ACEA Biosciences xCELLigence Real-Time Cell Analysis on Androgen Receptor Agonism for Viability (AID 2283775)", "outline": "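Real-time impedance tracking of 22Rv1 growth, readings every 5 min for 5 h then hourly; area-under-curve viability endpoint at 80 hours, relative to DMSO. Compounds at eight concentrations, 1:4 steps, top 100 uM, n = 2.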"}, "[2]": {"assay": "ACEA_AR_antagonist_AUC_viability: ACEA Biosciences xCELLigence Real-Time Cell Analysis on Androgen Receptor Antagonism for Viability (AID 2283776);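 further: hits lower the growth signal relative to DMSO meaning cytotoxicity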", "outline": "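Viability endpoint from label-free cell-index monitoring: 22Rv1 cultures treated with an eight-point 1:4 dilution series starting at 100 uM final, AUC at 80 h fitted against DMSO.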"}, "[3]": {"assay": "ACEA_ER_AUC_viability: ACEA Biosciences xCELLigence Real-Time Cell Analysis on Estrogen Receptor Agonism for Viability (AID 2283782);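 further: continuous compound exposure with impedance area under curve over 80 h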", "outline": "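T-47D human breast cells in phenol red-free RPMI1640 with 10% charcoal-stripped FBS were dosed with an 8-point 1:4 dilution series from 100 uM top final concentration, in duplicate. Impedance-based growth was followed for 80 h; AUC analysed versus DMSO.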"}, "[4]": {"biological_target": "AR (gene 367) (UniProt P10275)", "sequence (P10275 whole entry, looked up)": "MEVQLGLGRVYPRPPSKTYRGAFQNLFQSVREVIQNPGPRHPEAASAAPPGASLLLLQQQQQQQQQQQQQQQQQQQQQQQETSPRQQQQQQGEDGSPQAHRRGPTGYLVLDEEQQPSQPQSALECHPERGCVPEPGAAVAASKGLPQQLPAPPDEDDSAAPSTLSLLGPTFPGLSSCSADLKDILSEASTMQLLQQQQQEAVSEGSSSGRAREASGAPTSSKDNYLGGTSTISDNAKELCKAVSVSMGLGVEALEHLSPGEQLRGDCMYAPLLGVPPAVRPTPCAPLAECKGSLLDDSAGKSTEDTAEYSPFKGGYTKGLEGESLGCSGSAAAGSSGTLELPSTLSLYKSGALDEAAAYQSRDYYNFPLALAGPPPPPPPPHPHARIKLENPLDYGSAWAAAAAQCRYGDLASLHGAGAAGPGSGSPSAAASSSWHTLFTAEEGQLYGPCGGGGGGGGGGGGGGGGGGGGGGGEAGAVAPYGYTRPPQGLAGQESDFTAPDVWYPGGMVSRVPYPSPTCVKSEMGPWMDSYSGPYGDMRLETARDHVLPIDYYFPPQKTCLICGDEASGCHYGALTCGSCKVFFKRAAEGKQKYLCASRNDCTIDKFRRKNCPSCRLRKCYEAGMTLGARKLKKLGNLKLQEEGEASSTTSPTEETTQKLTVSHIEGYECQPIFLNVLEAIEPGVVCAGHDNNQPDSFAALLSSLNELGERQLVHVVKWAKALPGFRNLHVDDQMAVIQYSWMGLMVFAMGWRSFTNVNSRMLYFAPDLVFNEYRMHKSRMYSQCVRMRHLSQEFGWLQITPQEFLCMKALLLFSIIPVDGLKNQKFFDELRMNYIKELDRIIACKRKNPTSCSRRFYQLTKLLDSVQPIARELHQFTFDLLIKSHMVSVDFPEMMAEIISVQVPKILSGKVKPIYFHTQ", "assay": "ACEA_AR_agonist_80hr: ACEA Biosciences xCELLigence Real-Time Cell Analysis on Androgen Receptor Agonism for Proliferation (AID 2283783);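 further: hits increase impedance growth signal above DMSO baseline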", "outline": "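22Rv1 human prostate cancer cells were seeded after preconditioning in assay medium and monitored overnight, then dosed in an eight-point 1:4 dilution series from 100 uM (≤0.5% DMSO). Impedance-based growth was read at 80 h, gain-of-signal versus DMSO.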"}, "[5]": {"assay": "STM_H9_NormalizedViability: Cytotoxicity Assessment at 120 hours in the Stemina devTOX quickPredict H9 human embryonic stem cell (hESC)-based Assay (AID 2283784)", "outline": "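Pluripotent H9 hESCs were exposed, with chemical and media replaced every 24 h. Viability was read by CellTiter-Fluor fluorescence, background-corrected and normalized to the 0.1% DMSO neutral control per plate. Loss of signal was fitted.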"}}, "note": "Records with an inconclusive call do not appear. The source made the active and inactive calls. How the source made its calls: active means hit-call score of the fitted dose curve at least 0.9, where 1 is the maximum; inconclusive means response in the unintended direction; inactive means score below 0.9.", "data": [{"smiles": "CCCCOCN(C(=O)CCl)c1c(CC)cccc1CC", "values": [{"measurement": "AC50", "setting": "[1]", "result": "85.2 µM (active)"}, {"measurement": "AC50", "setting": "[2]", "result": "70.9 µM (active)"}, {"measurement": "AC50", "setting": "[3]", "result": "87.6 µM (active)"}, {"measurement": "AC50", "setting": "[4]", "result": "10.5 µM (active)"}]}, {"smiles": "COc1cc(Cl)c(OC)cc1Cl", "values": [{"measurement": "outcome", "setting": "[1]", "result": "inactive"}, {"measurement": "outcome", "setting": "[2]", "result": "inactive"}, {"measurement": "outcome", "setting": "[3]", "result": "inactive"}]}, {"smiles": "CCCC(=NOCC)C1=C(O)CC(CC(C)SCC)CC1=O", "note": "(stereo not given)", "values": [{"measurement": "AC50", "setting": "[1]", "result": "79.5 µM (active)"}, {"measurement": "outcome", "setting": "[2]", "result": "inactive"}, {"measurement": "outcome", "setting": "[3]", "result": "inactive"}]}, {"smiles": "CC1(C)C(C(=O)OC(C#N)c2cccc(Oc3ccccc3)c2)C1(C)C", "note": "(stereo not given)", "values": [{"measurement": "AC50", "setting": "[1]", "result": "50 µM (active)"}, {"measurement": "AC50", "setting": "[2]", "result": "50 µM (active)"}, {"measurement": "AC50", "setting": "[3]", "result": "89.4 µM (active)"}]}, {"smiles": "CC1(C)CON(Cc2ccccc2Cl)C1=O", "values": [{"measurement": "outcome", "setting": "[1]", "result": "inactive"}, {"measurement": "AC50", "setting": "[2]", "result": "18.6 µM (active)"}, {"measurement": "outcome", "setting": "[5]", "result": "inactive"}]}, {"smiles": "CC(C)Oc1cccc(NC(=O)c2ccccc2C(F)(F)F)c1", "values": [{"measurement": "outcome", "setting": "[1]", "result": "inactive"}, {"measurement": "outcome", "setting": "[2]", "result": "inactive"}, {"measurement": "outcome", "setting": "[3]", "result": "inactive"}]}, {"smiles": "COP(=O)(OC)O/C(C)=C/C(=O)N(C)C", "values": [{"measurement": "outcome", "setting": "[1]", "result": "inactive"}, {"measurement": "outcome", "setting": "[2]", "result": "inactive"}]}, {"smiles": "N#Cc1c[nH]cc1-c1cccc2c1OC(F)(F)O2", "values": [{"measurement": "AC50", "setting": "[1]", "result": "32.5 µM (active)"}, {"measurement": "outcome", "setting": "[3]", "result": "inactive"}, {"measurement": "AC50", "setting": "[5]", "result": "76.4 µM (active)"}]}, {"smiles": "Nc1c(Cl)c(Cl)nc(C(=O)O)c1Cl", "values": [{"measurement": "outcome", "setting": "[1]", "result": "inactive"}, {"measurement": "outcome", "setting": "[2]", "result": "inactive"}, {"measurement": "outcome", "setting": "[3]", "result": "inactive"}]}, {"smiles": "CO/N=C(/C1=NOCCO1)c1ccccc1Oc1ncnc(Oc2ccccc2Cl)c1F", "values": [{"measurement": "AC50", "setting": "[1]", "result": "43 µM (active)"}, {"measurement": "AC50", "setting": "[2]", "result": "55.5 µM (active)"}, {"measurement": "AC50", "setting": "[3]", "result": "91.8 µM (active)"}, {"measurement": "AC50", "setting": "[5]", "result": "35.2 µM (active)"}]}, {"smiles": "Nc1c(Cl)c(F)nc(OCC(=O)O)c1Cl", "values": [{"measurement": "outcome", "setting": "[1]", "result": "inactive"}, {"measurement": "outcome", "setting": "[2]", "result": "inactive"}, {"measurement": "outcome", "setting": "[4]", "result": "inactive"}]}, {"smiles": "O=C1C2CC=CCC2C(=O)N1SC(Cl)(Cl)Cl", "note": "(stereo not given)", "values": [{"measurement": "AC50", "setting": "[1]", "result": "24.5 µM (active)"}, {"measurement": "AC50", "setting": "[2]", "result": "17.2 µM (active)"}, {"measurement": "outcome", "setting": "[5]", "result": "inactive"}]}, {"smiles": "O=C(O)c1c(Cl)ccc2cc(Cl)cnc12", "values": [{"measurement": "outcome", "setting": "[2]", "result": "inactive"}, {"measurement": "outcome", "setting": "[3]", "result": "inactive"}]}, {"smiles": "CC(C)Nc1nc(Cl)nc(NC(C)C)n1", "values": [{"measurement": "outcome", "setting": "[2]", "result": "inactive"}, {"measurement": "outcome", "setting": "[3]", "result": "inactive"}, {"measurement": "outcome", "setting": "[5]", "result": "inactive"}]}, {"smiles": "CS(=O)(=O)c1cc(C(F)(F)F)ccc1C(=O)c1cnoc1C1CC1", "values": [{"measurement": "outcome", "setting": "[2]", "result": "inactive"}, {"measurement": "outcome", "setting": "[3]", "result": "inactive"}, {"measurement": "outcome", "setting": "[5]", "result": "inactive"}]}, {"smiles": "CNC(=O)N(C)c1nnc(C(C)(C)C)s1", "values": [{"measurement": "outcome", "setting": "[1]", "result": "inactive"}, {"measurement": "outcome", "setting": "[2]", "result": "inactive"}, {"measurement": "outcome", "setting": "[3]", "result": "inactive"}]}, {"smiles": "CNC(=O)Oc1cccc2ccccc12", "values": [{"measurement": "AC50", "setting": "[2]", "result": "24.8 µM (active)"}, {"measurement": "outcome", "setting": "[3]", "result": "inactive"}]}, {"smiles": "Cn1c(-c2ccccc2)cc(-c2ccccc2)[n+]1C", "values": [{"measurement": "AC50", "setting": "[1]", "result": "28.7 µM (active)"}, {"measurement": "AC50", "setting": "[2]", "result": "41.7 µM (active)"}, {"measurement": "AC50", "setting": "[5]", "result": "31.1 µM (active)"}]}, {"smiles": "O=C(Nc1ccccc1-c1ccc(Cl)cc1)c1cccnc1Cl", "values": [{"measurement": "AC50", "setting": "[1]", "result": "61.3 µM (active)"}, {"measurement": "AC50", "setting": "[2]", "result": "50 µM (active)"}, {"measurement": "outcome", "setting": "[3]", "result": "inactive"}, {"measurement": "outcome", "setting": "[5]", "result": "inactive"}]}, {"smiles": "CC(C)N1C(=O)N(c2ccccc2)CSC1=NC(C)(C)C", "values": [{"measurement": "AC50", "setting": "[1]", "result": "28.9 µM (active)"}, {"measurement": "AC50", "setting": "[2]", "result": "50 µM (active)"}, {"measurement": "AC50", "setting": "[3]", "result": "89.6 µM (active)"}]}, {"smiles": "Nc1cnn(-c2ccccc2)c(=O)c1Cl", "values": [{"measurement": "outcome", "setting": "[1]", "result": "inactive"}, {"measurement": "outcome", "setting": "[2]", "result": "inactive"}, {"measurement": "outcome", "setting": "[3]", "result": "inactive"}]}, {"smiles": "N#CN=C1SCCN1Cc1ccc(Cl)nc1", "values": [{"measurement": "outcome", "setting": "[1]", "result": "inactive"}, {"measurement": "outcome", "setting": "[2]", "result": "inactive"}, {"measurement": "outcome", "setting": "[5]", "result": "inactive"}]}, {"smiles": "CCOc1cc(C(C)(C)C)ccc1C1COC(c2c(F)cccc2F)=N1", "note": "(stereo not given)", "values": [{"measurement": "AC50", "setting": "[1]", "result": "24 µM (active)"}, {"measurement": "AC50", "setting": "[2]", "result": "19.1 µM (active)"}, {"measurement": "AC50", "setting": "[3]", "result": "51.2 µM (active)"}, {"measurement": "outcome", "setting": "[4]", "result": "inactive"}]}]}
